An excerpt weighted towards active compounds, which were near 2.4% of everything screened.
GLS inh – blocks human kidney-isoform glutaminase activity. O94925. GLS enzymatic activity, qHTS titration. Potency, µM (top dose mostly 45.5 µM), hits mostly inhibitors. hit rate 0.21% among 410,000
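Compounds were pin-transferred onto hKGA, after which L-glutamine (1 mM solution) and a detection mix of glutamate oxidase, HRP and Amplex Red were added. Initial and 30 min RT fluorescence reads were collected.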
Pol eta inh – inhibitors of human DNA polymerase eta. Q9Y253. recombinant Pol eta, fluorescent DNA replication assay. Potency, µM (series often up to 114 µM), usual class: inhibitors. hit rate 1.2% among 390,000
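Pol eta at 10 nM preincubated with compounds 15 min at room temperature; reaction started with fluorescent substrate (50 nM final) and read kinetically at 0 and 10 min.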
KAT2A inh – inhibitors of human GCN5L2 histone acetyltransferase | Potency, µM (top dose mostly 58.9 µM), hits mostly inhibitors | Q92830 | AID 504327 | GCN5L2 HAT assay, ThioGlo1 CoA-SH fluorescence | hit rate 0.21% among 390,000
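GCN5L2 (20nM final) in 50mM HEPES, 0.1mM EDTA pH 7.5, 0.01% Tween-20 was preincubated 15 min at room temperature with compound, then given ThioGlo1 (50uM), H3(1-25) peptide (75uM) and acetyl-CoA (70uM); CoA-thiol fluorescence (Ex340/Em540) was read at 0 and 20 min.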
Pol kappa inh – DNA polymerase kappa (human) inhibition. Q9UBT6. purified Pol kappa, fluorescent DNA synthesis assay, 10 min. Potency, µM (series often up to 107 µM), actives largely listed as inhibitors. hit rate 0.53% among 400,000. AID 588579
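Enzyme at 10 nM met test compounds for 15 min at room temperature. Substrate addition (50 nM final) began the reaction, which was monitored by fluorescence at 0 and 10 min.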
POLB inh – blocks human DNA polymerase beta activity; Pol beta primer extension/strand displacement, fluorescence kinetic; Potency, µM (highest dose often 114 µM), usual class: inhibitors; hit rate 1.3% among 340,000
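Preincubation: enzyme (10 nM) with compound, 15 min, RT. Reaction: substrate added to 50 nM final. Reads: 0 and 10 min. Analysis: normalized, Hill fit.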
Pol iota inh – DNA polymerase iota (human) inhibition; Potency, µM (doses to about 115 µM), most hits filed as inhibitors; Pol iota fluorescent replication assay, 10 min; hit rate 1% among 390,000; AID 588590; Q9UNA4
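Fluorescent replication assay read twice, at 0 min and 10 min after adding 50 nM (final) substrate. Enzyme (10 nM) and compounds were first incubated 15 min at room temperature; enzyme-free buffer wells were negative controls.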
Each line names hits and unclear results; the compound was inactive in the other large screens. Calls follow the shape of the dose curve; as a rule, active = well fitted inhibition curve with a large enough effect; inconclusive = small, poorly fitted or top-dose-only effect, or another doubt; inactive = no such curve, though single readings can be large or run the other way.

Cc1ccnc2c(Cl)c(Cl)ccc12	none (no result: GLS inh, Pol eta inh, KAT2A inh, POLB inh)
CCC1CN(C(=O)Nc2ccccc2C(F)(F)F)c2ccccc2O1 (stereo unspecified)	none
Cc1nnc2ccc(-c3ccc(NS(=O)(=O)c4ccccc4[N+](=O)[O-])cc3)nn12	Pol eta inh 39.8µM, Pol kappa inh inconclusive, Pol iota inh inconclusive (no result: POLB inh)
CCOC(=O)NNc1ccc(N(CC)CC(C)O)nn1 (stereo unspecified)	none (no result: Pol eta inh, KAT2A inh, Pol kappa inh, POLB inh, Pol iota inh)
CSCC[C@H](NC(=O)[C@H](Cc1c[nH]c2ccccc12)NC(=O)CNC(=O)[C@H](Cc1ccc(O)cc1)NC(=O)[C@H](C)NC(=O)[C@H](CCC(=O)O)NC(=O)[C@H](CCC(=O)O)NC(=O)[C@H](CCC(=O)O)NC(=O)[C@H](CCC(=O)O)NC(=O)[C@H](CCC(=O)O)NC(=O)[C@H](CC(C)C)NC(=O)[C@H](Cc1c[nH]c2ccccc12)NC(=O)[C@@H]1CCCN1C(=O)CNC(=O)[C@@H]1CCC(=O)N1)C(=O)N[C@@H](CC(=O)O)C(=O)N[C@@H](Cc1ccccc1)C(=O)NCC(=O)O	Pol kappa inh inconclusive (no result: GLS inh, Pol eta inh, POLB inh, Pol iota inh)
CCC(C)[C@H]1CNCCN1CC1(c2ccccc2)CC1 (stereo partly specified)	Pol iota inh inconclusive (no result: POLB inh)
O=C1c2c([N+](=O)[O-])cc([N+](=O)[O-])cc2S(=O)N1Cc1ccccc1 (stereo unspecified)	KAT2A inh 28µM
CCC(C)NC(=O)c1ccc2nc(-c3ccco3)c(-c3ccco3)nc2c1 (stereo unspecified)	Pol kappa inh inconclusive, Pol iota inh 22µM (no result: GLS inh, Pol eta inh, KAT2A inh, POLB inh)
Cc1sc2nc(CSc3nc4ccccc4s3)[nH]c(=O)c2c1C	KAT2A inh inconclusive, POLB inh 39.8µM (no result: GLS inh, Pol eta inh, Pol kappa inh, Pol iota inh)
O=c1oc2c(-c3ccc([N+](=O)[O-])cc3)cc(O)cc2s1	Pol eta inh inconclusive, KAT2A inh inconclusive, Pol kappa inh inconclusive, POLB inh inconclusive, Pol iota inh 50.1µM
CC(C)N(C)C1=CC(=O)C(N(C)C(C)C)=CC1=O	Pol kappa inh inconclusive, Pol iota inh 44.7µM (no result: KAT2A inh, POLB inh)
c1csc(Cc2nn3c(-c4ccncc4)nnc3s2)c1	Pol eta inh inconclusive, Pol kappa inh 40µM, POLB inh 32µM, Pol iota inh 20µM
Cc1ccc(SCC(=O)Nc2ccc(-c3nnc(-c4ccco4)o3)cc2)cc1	Pol eta inh inconclusive, Pol kappa inh inconclusive, POLB inh 50µM
O=C(COC(=O)c1ccc(Br)o1)Nc1nc2c(F)c(F)c(F)cc2s1	Pol eta inh 56µM, Pol kappa inh inconclusive, POLB inh 11µM
CN(C)/C=N/c1nc(Sc2ccc(C(F)(F)F)cc2[N+](=O)[O-])n[nH]1	none
O=C(O)CN1C(=O)S/C(=C\c2ccc3c(c2)OCO3)C1=O	none (no result: KAT2A inh, POLB inh)
CCc1ccccc1NC(=O)C(CC)Sc1ncnc2c1sc1ccccc12 (stereo unspecified)	POLB inh inconclusive
COC(=O)c1c(NC(=O)c2ccoc2C)sc2c1CCC2	Pol eta inh inconclusive, KAT2A inh inconclusive, Pol kappa inh inconclusive, POLB inh 22.4µM, Pol iota inh inconclusive
CCCc1cc2c(=O)c(-c3nc4ccccc4s3)c(COCC(=O)O)oc2cc1O	Pol eta inh 79µM, Pol iota inh inconclusive
S=c1[nH]nc(-c2cccnc2)n1/N=C/C=C/c1ccco1	Pol eta inh inconclusive, KAT2A inh inconclusive, POLB inh 13µM, Pol iota inh inconclusive
NC1=C(c2ccc([N+](=O)[O-])cc2)C(=O)CO1	none
C=C1C(=O)OC2C1CCC(C)=C1C(=O)C3OC3(C)C12 (stereo unspecified)	Pol eta inh 89.1µM, Pol iota inh inconclusive (no result: KAT2A inh, POLB inh)
CC1CCc2nn(CC(=O)Nc3cccc(C(F)(F)F)c3)c(=O)cc2C1 (stereo unspecified)	none
COc1cc(C(=O)OCc2cc(=O)n3nc(C4CCCCC4)sc3n2)cc(OC)c1OC	none
N#C/C(=C(/O)CSc1nnc(Cc2cccs2)n1C1CCCCC1)c1nc2ccccc2[nH]1	Pol eta inh 25µM, Pol kappa inh inconclusive, POLB inh 18µM, Pol iota inh inconclusive
CCCCOc1ccc(CNC(=O)c2cccc(NC(=O)N3CCSc4ncccc43)c2)cc1	none
COc1ccc(C2/C=C\CN(CC3CCCCC3)C(Cc3ccccc3)C(=O)N2Cc2ccc(F)cc2)cc1 (stereo unspecified)	none (no result: GLS inh, Pol eta inh, KAT2A inh, POLB inh)
O=C(CSCc1ccc(Cl)cc1)N/N=C/c1ccc(OCC(=O)Nc2ccccc2)cc1	POLB inh 79µM, Pol iota inh inconclusive
CCOc1ccc2c(c1)c(=O)c(S(=O)(=O)c1ccc(C)cc1)cn2Cc1ccccc1Cl	none
CC(=O)N[C@@H](CSC(=O)[C@]1([C@@H](O)C(C)C)NC(=O)[C@H](C)[C@@H]1O)C(=O)O	none (no result: GLS inh, Pol eta inh, POLB inh, Pol iota inh)
CCN(CC)c1ccc(NC(=O)c2ccccn2)cc1S(=O)(=O)Nc1ccccc1OC	Pol iota inh inconclusive (no result: POLB inh)
COc1ccc(NS(=O)(=O)c2cccc(C(=O)NN=Cc3cc(Br)c(O)c(Br)c3)c2)cc1	Pol eta inh 45µM, Pol kappa inh inconclusive, Pol iota inh 16µM (no result: POLB inh)

Screening data: PubChem, National Center for Advancing Translational Sciences (NCATS)
